According to PubChem BioAssay (NCATS):
Inconclusive results are not listed. Where a call stands in place of a potency, no number is given. Values without a mark were called inactive. Activity calls are given as the source filed them. Calls come from the whole dose curve; as a rule, active = well fitted inhibition curve with a large enough effect; inconclusive = small, poorly fitted or top-dose-only effect; inactive = flat fitted curve, though single readings scatter.

How the values were obtained:
[1] = qHTS profiling for inhibitors of Plasmodium falciparum proliferation (AID 504749); for all read-outs here: nearly all actives have a fitted effect of over 60% in size; conditions: P. falciparum in erythrocytes, SYBR Green DNA, 72 h; for activity, negative = inhibition: at 28.7 µM (top of the series)
Outline: (§1)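 Quantitative HTS: compounds pinned into medium, infected erythrocytes added (0.3% parasitemia, 2.5% hematocrit), 72 h culture at 37 C under 5% CO2. Saponin/Triton lysis with SYBR Green I, overnight RT, then fluorescence read.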

3D7 = assay: as above; conditions: P. falciparum in erythrocytes, SYBR Green DNA, 72 h; series mostly up to 28.7 µM
Outline: as §1

7G8 = assay: as above; conditions: P. falciparum in erythrocytes, SYBR Green DNA, 72 h; series mostly up to 28.7 µM
Outline: as §1

AA1029 = assay: as above; conditions: P. falciparum in erythrocytes, SYBR Green DNA, 72 h; series mostly up to 28.7 µM
Outline: as §1

AS120 = assay: as above; conditions: P. falciparum in erythrocytes, SYBR Green DNA, 72 h; series mostly up to 28.7 µM
Outline: as §1

ATS189 = assay: as above; conditions: P. falciparum in erythrocytes, SYBR Green DNA, 72 h; series mostly up to 28.7 µM
Outline: as §1

ATS95 = assay: as above; conditions: P. falciparum in erythrocytes, SYBR Green DNA, 72 h; series mostly up to 28.7 µM
Outline: as §1

C2A = assay: as above; conditions: P. falciparum in erythrocytes, SYBR Green DNA, 72 h; series mostly up to 28.7 µM
Outline: as §1

CP185 = assay: as above; conditions: P. falciparum in erythrocytes, SYBR Green DNA, 72 h; series mostly up to 28.7 µM
Outline: as §1

CP191 = assay: as above; conditions: P. falciparum in erythrocytes, SYBR Green DNA, 72 h; series mostly up to 28.7 µM
Outline: as §1

CP192 = assay: as above; conditions: P. falciparum in erythrocytes, SYBR Green DNA, 72 h; series mostly up to 28.7 µM
Outline: as §1

CP194 = assay: as above; conditions: P. falciparum in erythrocytes, SYBR Green DNA, 72 h; series mostly up to 28.7 µM
Outline: as §1

CP201 = assay: as above; conditions: P. falciparum in erythrocytes, SYBR Green DNA, 72 h; series mostly up to 28.7 µM
Outline: as §1

CP203 = assay: as above; conditions: P. falciparum in erythrocytes, SYBR Green DNA, 72 h; series mostly up to 28.7 µM
Outline: as §1

CP211 = assay: as above; conditions: P. falciparum in erythrocytes, SYBR Green DNA, 72 h; series mostly up to 28.7 µM
Outline: as §1

CP215 = assay: as above; conditions: P. falciparum in erythrocytes, SYBR Green DNA, 72 h; series mostly up to 28.7 µM
Outline: as §1

CP217 = assay: as above; conditions: P. falciparum in erythrocytes, SYBR Green DNA, 72 h; series mostly up to 28.7 µM
Outline: as §1
Potency is the fitted concentration of half-maximal effect.

Structure (SMILES) | activity, negative = inhibition ([1]; parasite line A) [%] | activity, negative = inhibition ([1]; parasite line B) [%] | Potency (3D7) | Potency (7G8) | Potency (AA1029) | Potency (AS120) | Potency (ATS189) | Potency (ATS95) | Potency (C2A) | Potency (CP185) | Potency (CP191) | Potency (CP192) | Potency (CP194) | Potency (CP201) | Potency (CP203) | Potency (CP211) | Potency (CP215) | Potency (CP217) | Potency ([1]; parasite line A) | Potency ([1]; parasite line B)
CC(=O)N[C@@H](CCC(=O)O)C(=O)O | 4.59 | 2.94 | inactive | inactive | inactive | inactive | inactive | inactive | inactive | inactive | inactive | inactive | inactive | inactive | inactive | inactive | inactive | inactive |  | 
Cc1cccc(C)c1NC(=O)c1ccccc1C(=O)O | 19.5 | 8.59 | inactive | inactive | inactive | inactive | inactive | inactive | inactive | inactive | inactive | inactive | inactive | inactive | inactive | inactive | inactive | inactive |  | 
Cc1cccc(C)c1NC(=O)CN1CCCCCC1 | 14.8 | 4.72 | inactive | inactive | inactive | inactive | inactive | inactive | inactive | inactive | inactive | inactive | inactive | inactive | inactive | inactive | inactive | inactive |  | 
CCOc1ccccc1C(N)=O | -8 | 15.4 | inactive | inactive | inactive | inactive | inactive | inactive | inactive | inactive | inactive | inactive | inactive | inactive | inactive | inactive | inactive | inactive |  | 
Nc1nc(N)c(-c2ccccc2)s1 | 18.4 | 11.9 | inactive | inactive | inactive | inactive | inactive | inactive | inactive | inactive | inactive | inactive | inactive | inactive | inactive | inactive | inactive | inactive |  | 
C[N+]1(CC2COC(c3ccccc3)(C3CCCCC3)O2)CCCCC1 (centres undefined) |  |  | 7.08 µM (active) | 2.51 µM (active) | 5.01 µM (active) | 7.08 µM (active) | 8.91 µM (active) | 6.31 µM (active) | 10 µM (active) | 5.01 µM (active) | 5.62 µM (active) | 4.78 µM (active) | 6.01 µM (active) | 10.7 µM (active) | 4.78 µM (active) | 4.78 µM (active) | 5.36 µM (active) | 8.91 µM (active) | 2.82 µM (active) | 4.47 µM (active)
CC(=O)OC[C@H]1O[C@@H](n2ncc(=O)[nH]c2=O)[C@H](OC(C)=O)[C@@H]1OC(C)=O | 3.78 | 0.953 | inactive | inactive | inactive | inactive | inactive | inactive | inactive | inactive | inactive | inactive | inactive | inactive | inactive | inactive | inactive | inactive |  | 
c1ccc(-c2nc[nH]c2-c2ccccc2)cc1 | 7.29 | -4.58 | inactive | inactive | inactive | inactive | inactive | inactive | inactive | inactive | inactive | inactive | inactive | inactive | inactive | inactive | inactive | inactive |  | 
CC(=O)Nc1ccc(CC(=O)O)cc1 | 9.92 | 11.5 | inactive | inactive | inactive | inactive | inactive | inactive | inactive | inactive | inactive | inactive | inactive | inactive | inactive | inactive | inactive | inactive |  | 
Oc1ccccc1C=NCc1ccccc1 | 2.18 | -16.9 | inactive | inactive | inactive | inactive | inactive | inactive | inactive | inactive | inactive | inactive | inactive | inactive | inactive | inactive | inactive | inactive |  | 
CCOc1cc(OCC)c(C(=O)CCC(=O)O)cc1OCC | 5.68 | 1.04 | inactive | inactive | inactive | inactive | inactive | inactive | inactive | inactive | inactive | inactive | inactive | inactive | inactive | inactive | inactive | inactive |  | 
Cc1cccc(C)c1NC(=O)CN1CCCC1 | -5.07 | 5.99 | inactive | inactive | inactive | inactive | inactive | inactive | inactive | inactive | inactive | inactive | inactive | inactive | inactive | inactive | inactive | inactive |  | 
C/C=C/C=N/NC(=O)c1ccncc1 | -1.02 | -0.189 | inactive | inactive | inactive | inactive | inactive | inactive | inactive | inactive | inactive | inactive | inactive | inactive | inactive | inactive | inactive | inactive |  | 
O=C(c1ccc(F)cc1)C1CCN(CCn2c(=S)[nH]c3ccccc3c2=O)CC1 |  |  | 11.2 µM (active) | 2.24 µM (active) | 4.47 µM (active) | 2.82 µM (active) | 6.31 µM (active) | 5.01 µM (active) | 10 µM (active) | 7.94 µM (active) | 11.2 µM (active) | 6.75 µM (active) | 7.57 µM (active) | 7.57 µM (active) | 6.01 µM (active) | 6.01 µM (active) | 5.36 µM (active) | 5.01 µM (active) | 5.01 µM (active) | 10 µM (active)
Cc1ccccc1OCC(O)CO (centres undefined) | 13.7 | 2.74 | inactive | inactive | inactive | inactive | inactive | inactive | inactive | inactive | inactive | inactive | inactive | inactive | inactive | inactive | inactive | inactive |  | 
CC(=O)Nc1ccc(OCC(O)CNC(C)C)cc1 (centres undefined) | 13.4 | 11.8 | inactive | inactive | inactive | inactive | inactive | inactive | inactive | inactive | inactive | inactive | inactive | inactive | inactive | inactive | inactive | inactive |  | 
CCC1Nc2cc(Cl)c(S(N)(=O)=O)cc2S(=O)(=O)N1 (centres undefined) | 11 | 6.74 | inactive | inactive | inactive | inactive | inactive | inactive | inactive | inactive | inactive | inactive | inactive | inactive | inactive | inactive | inactive | inactive |  | 
CCc1ccc(C(=O)C(C)CN2CCCCC2)cc1 (centres undefined) | 2.55 | 6.09 | inactive | inactive | inactive | inactive | inactive | inactive | inactive | inactive | inactive | inactive | inactive | inactive | inactive | inactive | inactive | inactive |  | 
